In ChEMBL document CHEMBL3988442, “University of Dundee, Small-Polar-MMV Screening Library” (2021):

What follows are molecules tested against T1, Aspartate--tRNA(Asp/Asn) ligase (Mycobacterium tuberculosis (strain ATCC 25618 / H37Rv)) (UniProt P9WFW3) (assay: Assay for Asp RNA synthetase-1 from Mycobacterium tuberculosis). Conditions: 30 µM.
T1 sequence (whole entry): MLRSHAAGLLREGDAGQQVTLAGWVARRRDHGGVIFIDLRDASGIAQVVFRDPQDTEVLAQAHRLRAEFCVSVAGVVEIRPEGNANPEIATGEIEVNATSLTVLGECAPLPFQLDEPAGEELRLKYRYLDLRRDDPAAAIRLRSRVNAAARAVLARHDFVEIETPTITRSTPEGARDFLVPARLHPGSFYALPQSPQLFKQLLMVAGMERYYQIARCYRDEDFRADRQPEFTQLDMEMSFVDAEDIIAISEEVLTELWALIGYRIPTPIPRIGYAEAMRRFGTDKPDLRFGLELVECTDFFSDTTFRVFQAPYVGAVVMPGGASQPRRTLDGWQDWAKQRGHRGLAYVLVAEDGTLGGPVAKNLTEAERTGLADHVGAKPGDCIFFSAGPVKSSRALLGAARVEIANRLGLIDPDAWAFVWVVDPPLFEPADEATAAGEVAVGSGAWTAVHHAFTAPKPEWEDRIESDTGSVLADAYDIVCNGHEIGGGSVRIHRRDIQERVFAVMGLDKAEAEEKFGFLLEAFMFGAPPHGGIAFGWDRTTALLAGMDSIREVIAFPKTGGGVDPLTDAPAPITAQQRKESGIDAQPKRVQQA
Assay type: functional
Design: scale not given: in the data most compounds retested in dose-response had high values

SMILES | Percent Effect [%]
CCCc1nc(C)c(C(=O)NS(=O)(=O)c2ccc(C#N)cc2)s1 | 0.836
CCn1nc(C)c2nnn(CC(=O)Nc3cccc(Cl)c3)c(=O)c21 | -0.523
CC(O)CN1CCN(C(=O)c2cc3ccccc3[nH]c2=O)CC1 (stereo not given) | -2.04
Cc1cccc(-c2ccc(C(=O)NCC3CCOC3)c(=O)[nH]2)c1 (stereo not given) | 7.65
O=C1NC2(CCN(Cc3nccs3)CC2)CC1c1ccncc1 (stereo not given) | 0.717
COc1ccc(CN2CC[C@H](NC(C)=O)[C@@H](O)CC2)c(OC)c1 | 3.53
CO[C@@H]1CC[C@@H](N(C)C(=O)COc2ccc(F)cc2)[C@H]1O | 3.81
OC(CN1CCN(Cc2ccc(F)c(F)c2)CC1)C1CC1 (stereo not given) | -4.54
Cc1cnn(C2CCCN(C(=O)c3cnc4ccccc4n3)C2)c1 (stereo not given) | 9.11
COCCN1CCC(NC(=O)C2(c3cc(C)cc(C)c3)CC2)CC1 | -4.05
Cc1cc(C)n(CC2CCCCN2Cc2cscn2)n1 (stereo not given) | -3.34
CSc1ccc(S(=O)(=O)N2CCCCC2CCNC(C)=O)cc1 (stereo not given) | 7.57
c1cnc(-c2nc(CN3CCCC(Cn4cncn4)C3)cs2)nc1 (stereo not given) | -1.55
CC(C)n1c(C2CCCN(Cc3ccnn3C)C2)nc2ccccc21 (stereo not given) | -2.04
CC1(C)CC(N2Cc3nc(N)ncc3C2=O)CC(C)(C)N1 | 7.13
CC(C)C(=O)N1CCN(Cc2cc(-c3ccncc3)nn2C)CC1 | 0.491
c1cnnc(N2CCCC(NCc3nc(C4CC4)no3)C2)c1 (stereo not given) | 6.87
Cc1cnn(CCNCC(=O)NCc2ccccc2)c1 | 1.29
CC(=O)N1CCN(C(=O)NCc2csc(Br)c2)CC1 | 0.204
Cc1noc(C)c1CNc1cc(N2CCCC2CO)ncn1 (stereo not given) | -7.32

SMILES | Percent Effect [%]
Cc1nc(C)c(CC(=O)Nc2ncc(C)s2)c(=O)[nH]1 | -3.61
CN1CC(c2ccccc2)CC12CCN(C(=O)c1cncc(Cl)c1)CC2 (stereo not given) | 0.408
O=C(CCC(=O)N1CCCC1c1cccs1)N1CCc2sccc2C1 (stereo not given) | -0.31
Cc1cnn(C2CCCN(C(=O)c3cn4cccnc4n3)C2)c1 (stereo not given) | -0.409
Cc1nn(CC(C)C)c(N(C)C)c1CNCc1cc2ccccc2[nH]1 | -2.12
Cn1c(C(F)(F)F)nn(CCNC(=O)NCc2ccccc2)c1=O | -5.98
O=C(O)C1(Cc2cc(-c3cccc(F)c3)no2)CCOCC1 | -1.59
Cc1nc(C)n(C2CCCN(C(=O)c3cc(C(N)=O)cs3)C2)n1 (stereo not given) | -5.92
c1cc(-c2nc(CN3CCn4c(nnc4C4CC4)C3)cs2)cs1 | -2.61
Cc1cccc(CS(=O)(=O)NCC(O)Cc2ccccc2)c1 (stereo not given) | -8.39
CC(C)CCN1CC2(CCCN(C(=O)c3cscn3)C2)CCC1=O (stereo not given) | 8.2
CCN1CC2(CCC1=O)CCN(C(=O)c1ccc(Cl)cc1O)CC2 | -1.67
CN(C)CCNC(=O)CNC(=O)N1CCc2c([nH]c3ccc(Cl)cc23)C1 | 6.71
Cc1noc(C)c1C(=O)NCc1ccc(N2CCOC(C)C2)nc1 (stereo not given) | -1.75
Cc1ccc(-c2nnc(CNCCn3cc(C)cn3)o2)cc1 | 2.15
N#CC1(C(=O)N2CCN(Cc3ccon3)CC2)CCC1 | -1.89
CC(O)CN1CCC(CNCc2cccc(OC(C)C)c2)CC1 (stereo not given) | 3.21
O=C1CC2(CCN(c3nncs3)C2)CN1c1ccccc1 (stereo not given) | 2.1
CC(C)(C)c1n[nH]c(C2CN(C(=O)c3cc(C4CC4)on3)CCO2)n1 (stereo not given) | -2.16
CN1CC(=O)N(c2cccc(F)c2)CC12CCNC2 (stereo not given) | -4.35
